ROMK mod: ROMK potassium channel modulators, primary screen, cell-based, thallium flux, MLSMR library; B-score at 10 µM; ATP-sensitive inward rectifier potassium channel 1 (Homo sapiens), P48048; actives 2% (n = 130,000); Tet-inducible ROMK, thallium flux fluorescence; actives lie on both sides;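 active means signal ratio slope over the read window, or its plate-corrected B-score, at least 3 SD from the plate mean, either direction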;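 further: B-score of the F/F0 ratio slope over 7 to 12 s after thallium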
WT yeast gro inh: growth inhibition of WT strain, primary screen, mitochondrial fusion inhibitor project, WT and mutant strains, chemical genetic; mitochondrial fusion phenotypic screen; inhibition, % at 10 µM; actives 2.1% (n = 190,000); in the data active means inhibition above about 58%; tested in S. cerevisiae
Cl transport mod: KCC2 cotransporter modulators, thallium flux, primary screen, cell-based, HEK293 KCC2, FluoZin-2 fluorescence, MLSMR. Solute carrier family 12 member 5 (Homo sapiens), Q9H2X9. KCC2 cells, thallium flux FluoZin-2 fluorescence. B-score of Tl+ flux slope (higher = more flux/activation; lower = inhibition) at 10 µM. actives 2.2% (n = 190,000). AID 1456, 2008;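 active means thallium flux slope and its plate-corrected score both differing from the plate sample mean at a set confidence after two filtering rounds, in either direction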;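 further: slope of fluorescence scaled to starting intensity during 10 to 20 s after thallium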
Calpain2 inh: inhibitors of pig calpain II, primary screen, biochemical, fluorogenic peptide substrate, 1536-well. purified calpain II, 30 min. inhibition, % at 16 µM. actives 0.37% (n = 220,000). AID 1236, 2008;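 active means inhibition above about 50%, limit read from the data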
L major viab: Leishmania major promastigote growth inhibition, primary screen. Leishmania major promastigotes, resazurin fluorescence viability. inhibition, % at 10 µM. actives 9% (n = 200,000); in the data active means inhibition above about 50%;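 further: promastigotes grown with compound for 44 hours at 28 °C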
Of the large screens only hits and unclear results are named; the others gave an inactive call. Rows were chosen to be rich in hits. Some 12% of all compounds tested hit in one or more screens of this group.

Cc1cc(C)cc(N2C(=O)NC(=O)/C(=C\c3cccn3-c3ccc(Cl)cc3)C2=O)c1	L major viab 92
Cc1nc2cc(C(F)(F)F)ccc2n1C1CCN(Cc2nnnn2CCc2ccccc2)CC1	L major viab 98
CCCCn1c(NC(=O)c2ccco2)c(C(=O)OCC)c2nc3ccccc3nc21	L major viab 76 (no result: ROMK mod)
O=C1NC(=S)N(c2ccccc2)C(=O)C1C(c1ccncc1)C1C(=O)NC(=S)N(c2ccccc2)C1=O (stereo not drawn)	none
O=C1NC(=O)C(CCc2ccncc2)(CCc2ccncc2)C(=O)N1Cc1ccccc1	none
N/C(=N\[N+](=O)[O-])N/N=C/c1ccc(O)cc1	none (no result: ROMK mod, Cl transport mod)
Cc1ccc(-c2nc3ccccc3c(=O)n2-c2cccc(O)c2)cc1	none
CCCCn1c(N)c(C(=O)OCCOC)c2nc3ccccc3nc21	none (no result: ROMK mod, WT yeast gro inh, L major viab)
O=C(O)CCn1cc(C=C2C(=O)NC(=S)NC2=O)c(-c2ccccc2)n1	none
CCCCn1c(=O)c(C(=O)Nc2cnccn2)c(O)c2ccccc21	L major viab 52 (no result: ROMK mod)
CCCCNc1ccncc1S(=O)(=O)NC(=O)NC(C)C	none
CCCCn1c(NS(=O)(=O)c2ccc(C)cc2)c(C(=O)OCC)c2nc3ccccc3nc21	none
CCN1CCC(O)(c2ccccc2)C(C(=O)c2ccccc2)C1 (stereo not drawn)	L major viab 80 (no result: ROMK mod, WT yeast gro inh, Calpain2 inh)
O=S(=O)(c1ccc(F)cc1)N1CCCC1c1cccnc1 (stereo not drawn)	none (no result: ROMK mod, WT yeast gro inh, L major viab)
O=C(c1ccccc1F)c1cn(Cc2ccccc2)c2ccccc12	L major viab 54 (no result: ROMK mod, Cl transport mod)
CC(C)c1ccc(N2C(=O)NC(=O)/C(=C\C=C\c3ccco3)C2=O)cc1	L major viab 67
CC(C)CCn1c(=O)c(C(=O)Nc2ccccc2S(N)(=O)=O)c(O)c2ccccc21	Cl transport mod 6.6, L major viab 100 (no result: ROMK mod)
CN(C)c1ccc(/C=C/c2cc[n+](C)c3ccccc23)cc1	WT yeast gro inh 78, L major viab 100
CC(C(=O)c1ccccc1)N1C(=O)c2ccccc2C1=O (stereo not drawn)	L major viab 75
O=C(C1CCCN(c2nnc(-n3cccc3)s2)C1)N1CCC2(CC1)OCCO2 (stereo not drawn)	none
COc1ccc(-n2c(O)c(C=NCc3ccc4c(c3)OCO4)c(=O)[nH]c2=O)cc1	none (no result: WT yeast gro inh, L major viab)
Cc1ccccc1C1=NCC(=O)N(CC(=O)NCc2ccco2)c2sc3c(c21)CCCC3	L major viab 93 (no result: ROMK mod)
COCCCn1c(N)c(C(=O)NCCC(C)C)c2nc3ccccc3nc21	none
CCOC(=O)c1c(NC(=O)c2c(N)n(CCCOC)c3nc4ccccc4nc23)sc2c1CCCC2	none (no result: ROMK mod)
O=C(/C=C/c1ccccc1)c1c(O)n(CCc2ccccc2)c(=O)[nH]c1=O	L major viab 60 (no result: ROMK mod)
FC(F)(F)c1ccc2c(c1)nnn2C1CCN(Cc2nnnn2Cc2ccccc2)CC1	none (no result: ROMK mod)
CCC(C)C1N=C(c2ccccc2)c2cc(Cl)ccc2N(CC(=O)NCc2ccco2)C1=O (stereo not drawn)	none (no result: ROMK mod, Cl transport mod)
CCCCCSc1cc(OC)c(CCNC)cc1OC	ROMK mod -3.6, L major viab 100
Cc1ccc(Cn2nnnc2CN2CCC(n3nnc4cc(C(F)(F)F)ccc43)CC2)cc1	L major viab 53 (no result: ROMK mod)
CNC(C(=O)c1ccccc1)C(OC)c1cccc([N+](=O)[O-])c1 (stereo not drawn)	none (no result: ROMK mod, WT yeast gro inh, L major viab)
O=C(Nc1nc(-c2ccccc2)c(-c2ccccc2)s1)c1ccc(S(=O)(=O)N(CCCl)CCCl)cc1	L major viab 74
COc1ccc(CC2(CCc3ccncc3)C(=O)NC(=O)NC2=O)cc1OC	none
C/C1=C\[C@@H](C)C/C=C/[C@H]2[C@@H]3O[C@]3(C)[C@@H](C)[C@H]3[C@H](Cc4c[nH]c5ccccc45)NC(=O)[C@]32C(=O)/C=C/C(=O)[C@@H]1O	WT yeast gro inh 71 (no result: ROMK mod)
c1ccc(C2NCCc3[nH]cnc32)cc1 (stereo not drawn)	none (no result: ROMK mod, WT yeast gro inh, Cl transport mod, L major viab)
COc1ccccc1OCCCn1cc(C=O)c2ccccc21	none
O=C(/C=C/c1ccc2c(c1)OCO2)c1c(O)n(CCc2ccccc2)c(=O)[nH]c1=O	none (no result: WT yeast gro inh, L major viab)
CC(NCc1ccc(Cl)c(Cl)c1)C(O)c1ccccc1 (stereo not drawn)	L major viab 91
CC(C)C12CN3CCN(CC(C3)C1O)C2 (stereo not drawn)	WT yeast gro inh 59 (no result: Cl transport mod)
CCOC(=O)c1sc(N=Nc2c(O)[nH]c(=O)[nH]c2=O)c(C(=O)OCC)c1C	L major viab 59
CCc1nnc(NS(=O)(=O)c2ccc(N=Cc3c(O)n(-c4ccc(Cl)cc4)c(=O)[nH]c3=O)cc2)s1	none
CCCCCn1c(=O)c(C(=O)Nc2nc3ccccc3[nH]2)c(O)c2ccccc21	none (no result: ROMK mod, WT yeast gro inh, L major viab)
N/C(=N/[N+](=O)[O-])N1CCN(C(=O)c2ccc(Cl)cc2)CC1	none
CCOc1ccc(N=Cc2c(O)n(-c3cc(C)cc(C)c3)c(=O)[nH]c2=O)cc1	none (no result: ROMK mod, WT yeast gro inh, L major viab)
Cc1cccn2c(=O)c3c(nc12)N1CCC(Cc2ccccc2)CC1C1(C3)C(=O)N(C)C(=O)N(C)C1=O (stereo not drawn)	L major viab 59 (no result: Cl transport mod)
CCOC(=O)C1=C(NC(=S)NC(=O)c2ccccc2)c2ccccc2CC12CCCC2	WT yeast gro inh 73
CCCC(=O)NC(Oc1ccccc1Cl)C(Cl)(Cl)Cl (stereo not drawn)	none
CNC(C(=O)c1ccccc1)C(OC)c1ccccc1 (stereo not drawn)	WT yeast gro inh 80 (no result: ROMK mod)
CCCCC(CC)COCCCN=Cc1c(O)[nH]c(=S)[nH]c1=O (stereo not drawn)	none (no result: WT yeast gro inh, L major viab)
CC(C)CCn1c(N)c(C(=O)OCC2CCCO2)c2nc3ccccc3nc21 (stereo not drawn)	L major viab 54 (no result: ROMK mod)
O=Cc1cn(CCCOc2ccccc2)c2ccccc12	L major viab 66
CCOP(=O)(OCC)c1ccc(OP(=O)(c2cccc([N+](=O)[O-])c2)c2cccc([N+](=O)[O-])c2)cc1	none (no result: ROMK mod, WT yeast gro inh, L major viab)
CC(NCc1ccccc1Cl)C(O)c1ccccc1 (stereo not drawn)	none (no result: Cl transport mod)
CSc1nc(N2CCN(C)CC2)c2ccccc2n1	none
CCOC(=O)c1c(NC(NC(=O)CF)C(Cl)(Cl)Cl)sc2c1CCCC2 (stereo not drawn)	WT yeast gro inh 69 (no result: ROMK mod)
CN1CCC(N(C)c2nc(-c3ccccc3)nc3ccccc23)CC1	L major viab 101 (no result: Cl transport mod)
Cc1cc(C)cc(N2C(=O)NC(=O)/C(=C\c3cccn3-c3ccccc3)C2=O)c1	none
CCCCCCCSc1cc(OC)c(CCNC)cc1OC	WT yeast gro inh 94, L major viab 100
O=C1/C(=C\c2cc3c(cc2Br)OCO3)N2CCC1CC2	L major viab 63
CCCCn1c(N)c(C(=O)OCC2CCCO2)c2nc3ccccc3nc21 (stereo not drawn)	L major viab 100 (no result: ROMK mod)
CC(NC1=NCCS1)c1ccccc1 (stereo not drawn)	none
Nc1nonc1C(=O)N/N=C/c1ccc([N+](=O)[O-])o1	L major viab 83

High-throughput results as filed in PubChem.
